Our source for the INHIBITION values is ChEMBL document CHEMBL4513216, “Probing the Open Global Health Chemical Diversity Library for Multistage-Active Starting Points for Next-Generation Antimalarials” (ACS Infect Dis, 2020).

Out of some 68,000 compounds screened, about 2,700 (4%) showed an effect of 50% or more. What follows is part of a selection rich in strong results, with near analogues and random picks from the rest.

The test system of the assay is Plasmodium berghei. The experiment in a line: Screen against P. berghei liver stage (PbLuc), transformed with Luciferase, at 2uM. Type of assay: functional, HepG2. Conditions: tested at 2 uM.
As for `Cc1nc(CCN(C)C(=O)CN2CCCCCC2)no1`, the INHIBITION was 51.9%.
Consider `CN(C)CC1CN(c2ncnc3ccsc23)CCO1` (stereo not given), for which the INHIBITION is reported as 44.6%.
On to `CCN1CC(C(=O)NC(C)(C)C(=O)OC)CC1=O` (stereo not given), for which the INHIBITION is -59.42%.
As for `Cc1ccc(C(C)NC(=O)Nc2ccccc2CN2CCOCC2)o1` (stereo not given), the figure is -10.54%; as for `CC(=O)N1CCCN(C(=O)CN(C)c2ccc(Cl)cn2)CC1`, 12.29%.
In the case of `CC(C)c1nc(C2CCCN(C(=O)Cn3ccccc3=O)C2)no1` (stereo not given), the INHIBITION is 40.88%.
Under `COc1cc(N2CCC3(CC2)CC(N2CCOCC2)CO3)ncn1` (stereo not given) stands 34.24%; under `COCc1cccc(S(=O)(=O)Nc2ncc(C)s2)c1`, -2.19%.
With `Cc1cc(C(=O)N2C[C@H](c3ccccc3)[C@@H](N)C2)c2ccc(F)cc2n1`, the INHIBITION was 2.31%.
`Cc1ccccc1CC(=O)N[C@@H]1CCC[C@@H](N2CCNC(=O)C2)[C@@H]1O`: the INHIBITION is on record as 29.06%.
With `CNc1ccc(C)cc1C(=O)N1CCCC2(CCNC2)C1` (stereo not given), the INHIBITION is 8.3%.
As for `Cc1csc(C(Cc2ccsc2)NC(=O)CN(C)Cc2cccnc2)n1` (stereo not given), the INHIBITION turned out to be 55.29%.
As for `Cc1cnc(N2C[C@H]3CN(Cc4csc(C)n4)C(=O)[C@H]3C2)nc1`, the INHIBITION was 22.18%.
Turning to `CC(=O)Nc1nc(COc2nc(C)no2)cs1`, the INHIBITION is reported as -4.89%.
Take `Cc1nnc([C@@]23CCO[C@@H]2CCN(S(=O)(=O)c2cccnc2)C3)o1`: the INHIBITION is recorded as 38.17%.
On to `O=C(NCc1nnc2n1CCC2)N1CCc2sccc2C1`, for which the INHIBITION was 15.67%.
Consider `CCOC(=O)C1CCCN(c2ccc(-c3nc(C)no3)cn2)C1` (stereo not given), for which the INHIBITION is -9.62%.
For `CNC(=O)CCN(C)c1nc(-c2ccncc2)nc2c1CCNC2`, the INHIBITION is given as 24.54%.
As for `COc1cc(C(=O)O)cc(I)c1OCC(=O)NCCc1ccccc1`, the INHIBITION was 56.69%.
Turning to `Nc1nccnc1C1CN(C(=O)c2cnc(C3CC3)nc2)CCO1` (stereo not given), the INHIBITION worked out at 39.9%.
Consider `CC(=O)Nc1nc(C(=O)N2CCCC(n3cncn3)C2)cs1` (stereo not given), for which the INHIBITION came to 72.31%.
On to `COc1ncccc1CNC(=O)NCCNS(C)(=O)=O`, for which the INHIBITION was found to be 6.3%.
For the compound `CC(C)(Oc1ccc(F)cc1)C(=O)NCc1ccco1`, the INHIBITION is recorded as 58.14%.
Take `O=C(CN1CCC(C(=O)c2cc(F)ccc2F)CC1)NC1CCCC1`: the INHIBITION is -21.84%.
`CC(C)N1CCC(CC(=O)N2CCN(Cc3nccn3C)CC2)CC1`: the INHIBITION is 29.41%.
Regarding `CC(C)c1nccn1C(C)C(=O)NC1Cc2ccccc2C1` (stereo not given), the INHIBITION stood at 51.72%.
On to `NC(=O)CC1CC2(CCNCC2)c2cc(F)ccc21` (stereo not given), for which the INHIBITION was determined as -8.62%.
For the compound `CN(C)CCCNC(=O)c1ccnc(OCc2ccccc2)c1`, the INHIBITION is 52.85%.
Consider `COCC(=O)N1C[C@@H]2CCCO[C@@H]2[C@H](N(C)Cc2ccco2)C1`, for which the INHIBITION was determined as -17.76%.
Turning to `c1ccc(OC2COC3(CCN(CC4CC4)CC3)C2)nc1` (stereo not given), the INHIBITION was -17.63%.
Consider `O=C(CN1CCc2cncnc2C1)N1CCc2sccc2C1`, for which the INHIBITION was -27.59%.
Turning to `CC(=O)NCCc1ccc(S(=O)(=O)Nc2ccc(C)cc2F)s1`, the INHIBITION was 22.16%.
For `O=C(CSc1nnc(N2CCOCC2)s1)NCc1cccs1`, the INHIBITION is listed as 44.98%.
Under `CCOc1ccc(CC(=O)Nc2cnccc2SCCCO)cc1` stands -15.31%.
In the case of `O=C(O)c1csc(S(=O)(=O)Nc2c(F)cccc2-n2cccn2)c1`, the INHIBITION was -51.5%.
As for `COc1ccc(CNCc2ccnc(N3CCCCC3)c2)cc1OC`, the figure is 30.91%; as for `Cc1ccc(N2CC[C@@H]3O[C@@H](COCc4cccnc4)CC[C@@H]32)nn1`, -64.19%.
Consider `CN(CCCNC(=O)c1ccc(C#N)cc1)CC(F)(F)F`, for which the INHIBITION is given as 26.11%.
As for `CCc1nc(CN2CCCN(C(=O)C3CCC3)CC2)cs1`, the figure is 23.86%.
Under `Cc1nc(O)c2c(n1)CCN(Cc1cc(C)sc1C)CC2` stands -0.21%; under `Cc1cccc(CN2C(=O)CCC23CCN(Cc2cccn2C)CC3)n1`, 17.39%; under `CN(C)C(=O)CCS(=O)(=O)Cc1cc(Cl)c2c(c1)OCO2`, 66.2%.
For the compound `CNc1cc2c(nn1)CCN(C(=O)c1ccc3c(c1)OCO3)C2`, the INHIBITION is 50.18%.
On to `CN(C)CCCN1CC2(CCN(C3CCCOC3)CC2)OC1=O` (stereo not given), for which the INHIBITION is on record as 24.81%.
As for `CNC(=O)C1CCN(C(=O)c2cccn2Cc2cccs2)CC1`, the INHIBITION was determined as 56.67%.
Turning to `CC(C)Cc1cc(NC(=O)c2ccc(=O)[nH]n2)n(C)n1`, the INHIBITION is given as -19.76%.
As for `Cc1occc1C(=O)N1CCC2(CCCN(c3ncc(F)cn3)C2)C1` (stereo not given), the INHIBITION amounted to -13.37%.
As to `Cc1ccc(C2COCCN2C(=O)c2cccc(N(C)C)c2)o1` (stereo not given), the INHIBITION was found to be 43.34%.
Regarding `Cn1cc(C(=O)N2CCSc3ccccc32)ccc1=O`, the INHIBITION worked out at 50.05%.
Turning to `CCn1cnnc1C1CCN(C(=O)c2ccccc2OC)CC1`, the INHIBITION amounted to -45.23%.
For the compound `Cc1nc(C)n(CC2CCCN2CCCOc2ccc(F)cc2)n1` (stereo not given), the INHIBITION stood at -8.1%.
Take `Cc1cc(C)cc(C(=O)NCCCNc2ncccn2)c1`: the INHIBITION is 29.13%.
Turning to `O=C(c1ccc2c(c1)OCO2)N1CCCC(n2ccnc2)C1` (stereo not given), the INHIBITION is -0.05%.
For `Cc1ccc(NC(=O)c2ccc(=O)n(CC(=O)Nc3nccs3)n2)cc1`, the INHIBITION is -20.78%.
As for `C=C(C)COc1cccc(C(=O)N(CC)Cc2noc(C)n2)c1`, the figure is 76.82%; as for `CCn1nc(C)c(NC(=O)C(C)C)c1C`, 12.62%; as for `CN(C)[C@@H]1CN(C(=O)COc2cccc(F)c2)C[C@H]1O`, -0.83%.
As for `COc1coc(CN2CCCC(CCc3ccc(F)cc3)C2)cc1=O` (stereo not given), the figure is 30.44%; as for `Cc1ccc(CC(=O)N2CCCC(c3cc(C(N)=O)[nH]n3)C2)cn1` (stereo not given), 14.53%.
Regarding `COc1cc(C)nc(N2CCN(C(=O)COCC(F)(F)F)CC2)n1`, the INHIBITION stood at 51.21%.
In the case of `CCCS(=O)(=O)N1CCOC2(CCCN(c3ccc(C)nn3)C2)C1` (stereo not given), the INHIBITION is on record as -15.73%.
As for `COCCN1CCN(c2nc(O)cc(Cc3ccccc3F)n2)CC1`, the figure is -35.66%; as for `CC(NC(=O)NCCCN1CCc2ccccc2C1)c1nncn1C` (stereo not given), 10.53%.
Turning to `CCN(CC)C(=O)N1CCN(Cc2cnc(C)nc2)[C@H]2CS(=O)(=O)C[C@H]21`, the INHIBITION worked out at 29.51%.
Regarding `CCO[C@@H]1CC[C@H]2[C@H]1OCCN2C(=O)CC1=CCCCC1`, the INHIBITION is on record as -32.82%.
